# Measured values: the supplement of paper PMC3334620
# Over roughly 33,000 sequences, “E-score (-0.5 to 0.5)” has its median near -0.012; the highest 2% begin near 0.27. This excerpt belongs to a sample that is enriched for the highest values.
# Target: T1, Vhr1 (UniProt P40522)
# T1 sequence: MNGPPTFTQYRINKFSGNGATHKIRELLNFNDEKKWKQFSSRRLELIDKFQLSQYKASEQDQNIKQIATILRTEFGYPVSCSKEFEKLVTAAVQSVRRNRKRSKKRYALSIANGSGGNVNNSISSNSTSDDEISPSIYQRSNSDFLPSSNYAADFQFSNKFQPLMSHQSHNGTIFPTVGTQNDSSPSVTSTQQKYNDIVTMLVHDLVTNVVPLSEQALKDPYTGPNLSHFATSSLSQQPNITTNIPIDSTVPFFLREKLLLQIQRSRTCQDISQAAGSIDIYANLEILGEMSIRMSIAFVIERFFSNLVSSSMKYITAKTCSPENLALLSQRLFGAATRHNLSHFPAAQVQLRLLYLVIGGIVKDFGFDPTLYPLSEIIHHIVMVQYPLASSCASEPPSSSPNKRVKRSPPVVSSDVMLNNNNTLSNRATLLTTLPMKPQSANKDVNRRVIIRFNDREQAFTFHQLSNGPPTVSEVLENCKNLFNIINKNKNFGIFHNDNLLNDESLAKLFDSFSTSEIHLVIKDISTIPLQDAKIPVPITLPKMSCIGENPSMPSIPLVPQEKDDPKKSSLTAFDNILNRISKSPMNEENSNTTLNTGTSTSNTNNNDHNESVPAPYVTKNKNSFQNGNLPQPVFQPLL
# Assay: PBM E-score (8-mer binding enrichment) (E-score (-0.5 to 0.5)); higher = stronger / more preferred TF binding
# Conditions: protein concentration: 200 nM; construct: GST-full length
# Experimental: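 Universal 'all 10-mer' protein binding microarrays (Agilent AMADID 015681) probed with GST-tagged S. cerevisiae TFs (full-length or DBD) made by in vitro transcription/translation (PURExpress), about 100-200 nM. Bound TF was detected with fluorescent anti-GST. Each ungapped 8-mer (which stands for itself and its reverse complement) is scored by the PBM enrichment score (E-score), a modified Wilcoxon-Mann-Whitney statistic from -0.5 to +0.5, computed with the Universal PBM Analysis Suite. Scale: above 0.35 generally sequence-specific binding.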
row,Sequence,PBM E-score
1,AAGTTGTG,-0.00706
2,AACTCGTA,0.0622
3,AGTTGGAT,0.127
4,GCGGTCAC,-0.00992
5,GCGACTAA,0.316
6,ACACGACC,0.109
7,ATGAAACC,0.137
8,CAAAAGGA,-0.2
9,TGATTCAA,0.326
10,AAACACTA,0.0776
11,CCGGGTGA,0.208
12,AAAGTTCG,-0.228
13,GGAAGTCA,0.282
14,GAGTCCGA,0.308
15,GTCAGTCA,0.267
16,CCGCGAAG,0.039
17,GCAGCCGA,0.0559
18,ACCTCCTG,-0.139
19,CTCTCAAC,0.00283
20,AAATAGTG,-0.149
21,ATCACCCA,0.223
22,ACACACTC,0.293
23,CAGTCACA,0.348
24,AATGAGTA,0.223
25,CGTCACTA,0.0865

row,Sequence,PBM E-score
1,CAATCATG,0.289
2,GCTTTATA,-0.261
3,TACTAACA,0.145
4,CATCACAA,0.0244
5,ACGACTAG,0.162
6,AAATCATA,0.227
7,ATTCGATG,0.0921
8,ACTGGGTA,-0.00457
9,ACTCGGAT,0.186
10,ATATATCA,0.0989
11,CCCGTCGG,0.065
12,AACTGAAT,0.00051
13,GCGGCCAC,0.0847
14,ATGGTATC,0.287
15,CTGATGGC,0.0804
16,CGTCACAG,0.152
17,ACACTATG,0.292
18,GTCACGTA,0.13
19,ACCCGCGT,0.00191
20,AACTGAGG,-0.0666
21,ATGAGTTC,0.00071
22,CGGAATCC,0.0628
23,CCCGTGAA,-0.0611
24,AGTTAGTC,0.291
25,ACCATAGT,0.0959

row,Sequence,PBM E-score
1,CGTCACCA,-0.036
2,CGCAGTCA,0.363
3,AAGAAAGC,-0.174
4,AGGGCTCC,-0.358
5,AAAAGCCA,-0.0583
6,AGACATAT,0.16
7,CAGTCGCA,0.0715
8,ACAGGAGG,-0.164
9,CGACTCTC,0.278
10,GTGGGGTA,0.22
11,GCAAAATA,0.00706
12,CGTCGCGC,0.0614
13,CCACCAAA,0.0455
14,AATCACTC,0.115
15,AGGACTTA,-0.0181
16,ACTATATC,0.198
17,CGAGATTA,0.0687
18,AACCCCTA,-0.0392
19,AGCGACTA,0.211
20,TCGAGTCA,0.399
21,AGTCGAGA,0.0118
22,GGGTCAGA,-0.0746
23,CCGCCCCG,0.365
24,ACAAGAGT,0.108
25,AGTCGCCG,0.246

row,Sequence,PBM E-score
1,CTCCATCC,-0.162
2,AAATAATT,0.0111
3,AGTAAATC,0.0723
4,AACTATTG,0.13
5,CAGACTCG,0.0994
6,AGTCAAGG,0.196
7,CTGGCAAG,-0.21
8,CGGTCGAC,0.0782
9,AGTATGAC,0.311
10,CTAGTTGA,0.202
11,ATTGTGGG,0.156
12,TGGTTCAA,0.289
13,CTTTGGCC,-0.254
14,CCCATGGG,0.285
15,GGTACTTA,-0.103
16,ATCACAAC,0.00509
17,TAGTAGAA,-0.199
18,CACAGACC,0.307
19,AACCGCGA,0.278
20,GCGTGTGA,0.104
21,CGTCGAAG,0.0798
22,AAATCATC,0.245
23,CGTATGAC,0.142
24,CGCGGCTA,-0.0223
25,AGTTACAT,-0.043

row,Sequence,PBM E-score
1,GTCCTTAA,-0.00154
2,CACTAGAC,0.0875
3,AGGATGGC,0.124
4,TCAATTGA,-0.0329
5,TAAGCCTA,-0.259
6,CAATCAGA,-0.0178
7,AGGCTACA,0.0844
8,AGGAGTCA,0.479
9,ACTATGTG,0.292
10,GCTGACTA,0.324
11,AACTGCTG,-0.0272
12,CAGCCAGG,0.0621
13,CGGAGCGA,0.0369
14,AATCATCT,0.185
15,CAGGAGTA,-0.00382
16,CGAATCAG,0.344
17,AGATCCCG,0.297
18,CCTGCACA,-0.0959
19,GGTAGTCA,0.427
20,ACGACTTA,-0.0824
21,ATGACTTG,0.268
22,GGTCATCA,0.136
23,ACCGGACG,0.283
24,CTGTGTAA,0.134
25,CTGATTAA,0.191

row,Sequence,PBM E-score
1,ATGCATGC,-0.0419
2,CCCGACTA,0.206
3,CTGGTAAC,0.0684
4,TAGTTAAA,0.0419
5,CCCCCACC,-0.341
6,AGCTAGGA,0.117
7,ACGCGAAA,-0.0435
8,CCATTCAG,-0.0511
9,CTATGGCA,-0.132
10,GAAGTCAC,0.269
11,ATATTTAG,-0.00388
12,AGAATCAA,0.0929
13,CGGGAGAC,-0.0366
14,GAGTGTGC,0.0366
15,ATGCTCAA,-0.0744
16,ATGCCTGA,0.0818
17,GTGGCTCA,0.277
18,ATCCCCGC,0.129
19,GGTAGTAA,-0.193
20,AACCCACG,0.0933
21,GAGGAATC,0.0804
22,ATAAGAAG,-0.11
23,AAGCTGGC,-0.163
24,CTGGAGTC,0.356
25,GAGTCGAC,0.294

row,Sequence,PBM E-score
1,AGGAATCG,0.0478
2,GAAGGGTA,0.0935
3,AGTCGCAG,0.24
4,CGCCCGAC,0.342
5,ATCAGTCG,0.23
6,CATGCATA,0.0152
7,AGGATTGG,-0.0691
8,AGGTCACC,-0.16
9,TCTCACCA,0.0878
10,CACTCATC,0.137
11,AATCCATT,0.113
12,CCAGTCGA,0.0785
13,CATGAGTC,0.477
14,CGTGACAA,-0.0207
15,AAATAACG,-0.00647
16,CCATATCA,0.0898
17,CAAGCGTG,-0.00913
18,ATGAGTAG,0.189
19,GGTCAACC,0.0175
20,ATTATACA,0.00881
21,GATACATC,0.224
22,CTGATGAC,0.19
